Among all 2,000 compounds or so, about 110 (5.5%) showed an effect of 50% or more. The list comes from a sample in which strong results are over-represented; it also holds similar structures and randomly drawn compounds. Residues, ends and D or L forms follow the SMILES beside them. *: point of attachment. pNA = O=[N+]([O-])c1ccc(N*)cc1; Boc = CC(C)(C)OC(=O)*
Molecular target: Genome polyprotein (dengue virus type 2) (UniProt P29990)
[1] = Thailand/16681/1984, Concentration 25.0 uM, Number of replicates 1.0

CC(C)Nc1nc2cc(NCc3cccc(C(N)=O)c3)ccc2[nH]1
inhibition (Thailand/16681/1984, Concentration 49.5 uM, Number of replicates 2.0, Standard deviation 0.023235641877752903 %): -0.517% | inhibition (Thailand/16681/1984, Concentration 99.01 uM, Number of replicates 2.0, Standard deviation 0.06423980503181957 %): 1.24% | inhibition (Thailand/16681/1984, Concentration 198.0 uM, Number of replicates 2.0, Standard deviation 0.8255495407458023 %): 3.31%

CSCC[C@H](NC(=O)OC(C)(C)C)C(=O)N1CCC[C@H]1C(=O)Nc1ccc([N+](=O)[O-])cc1 (Boc-Met-Pro-pNA)
inhibition (Thailand/16681/1984, Concentration 49.5 uM, Number of replicates 2.0, Standard deviation 0.6934296230825803 %): 10.3% | inhibition (Thailand/16681/1984, Concentration 99.01 uM, Number of replicates 2.0, Standard deviation 0.4989876662884813 %): 17.1% | inhibition (Thailand/16681/1984, Concentration 198.0 uM, Number of replicates 2.0, Standard deviation 0.32485037523299065 %): 29.3%

CNC(=O)C1CCC(Nc2nc(Cl)cc3c(F)cccc23)CC1 (stereo not drawn)
inhibition (Thailand/16681/1984, Concentration 49.95 uM, Number of replicates 2.0, Standard deviation 5.365912193998162 %): -9.93%

C[C@@H](NC(=O)C1CCN(c2ccc(C=O)cc2)CC1)c1ccc2ccccc2c1
inhibition [1]: 1.94%

Cc1nn(C)nc1-c1nn(C)cc1NC(=O)c1ccccc1C(F)(F)F
inhibition (Thailand/16681/1984, Concentration 49.5 uM, Number of replicates 2.0, Standard deviation 2.7709187614774393 %): -3.06% | inhibition (Thailand/16681/1984, Concentration 99.01 uM, Number of replicates 2.0, Standard deviation 2.812620033505876 %): -2.31% | inhibition (Thailand/16681/1984, Concentration 198.0 uM, Number of replicates 2.0, Standard deviation 2.009504923047635 %): -2.5%

O=Cc1ccc(N2CCC(C(=O)N3CCCCC[C@H]3c3ccco3)CC2)cc1
inhibition [1]: 13.4%

Cn1oc(C(=O)Nc2cc(Cl)cc(C(=O)NC(C)(C)CO)c2)cc1=O
inhibition (Thailand/16681/1984, Concentration 49.5 uM, Number of replicates 2.0, Standard deviation 0.8141956117621647 %): -0.341% | inhibition (Thailand/16681/1984, Concentration 99.01 uM, Number of replicates 2.0, Standard deviation 1.5201786631370027 %): 0.297% | inhibition (Thailand/16681/1984, Concentration 198.0 uM, Number of replicates 2.0, Standard deviation 2.6564108106217375 %): 1.39%

C[C@@H](O)CNC(=O)c1cc(Cl)ccc1NS(=O)(=O)c1ccc(Oc2ccccc2Cl)cc1
inhibition (Thailand/16681/1984, Concentration 49.5 uM, Number of replicates 2.0, Standard deviation 1.4145601780552486 %): 30.4% | inhibition (Thailand/16681/1984, Concentration 99.01 uM, Number of replicates 2.0, Standard deviation 0.06674442365142796 %): 75.7% | inhibition (Thailand/16681/1984, Concentration 198.0 uM, Number of replicates 2.0, Standard deviation 0.019135343573522066 %): 67%

O=Cc1ccc(N2CCC(C(=O)Nc3ncc(C(F)(F)F)cc3Cl)CC2)cc1
inhibition [1]: 11.8%

Cc1cc(CO)c2cccc(NCc3ccc(C(N)=O)cc3)c2n1
inhibition (Thailand/16681/1984, Concentration 49.95 uM, Number of replicates 2.0, Standard deviation 1.5291755401543807 %): 1.6% | inhibition (Thailand/16681/1984, Concentration 99.9 uM, Number of replicates 2.0, Standard deviation 0.4954793626184345 %): 6.67%

Cc1cc(N)cc(CNc2cccc3c(CO)cc(C)nc23)c1
inhibition (Thailand/16681/1984, Concentration 49.95 uM, Number of replicates 2.0, Standard deviation 2.268676515546947 %): 34.9% | inhibition (Thailand/16681/1984, Concentration 99.9 uM, Number of replicates 2.0, Standard deviation 1.0884002159453274 %): 63.5%

Cc1cc(CO)c2cccc(Cc3cccc(C(=O)NCc4c(C)noc4C)c3)c2n1
inhibition (Thailand/16681/1984, Concentration 49.95 uM, Number of replicates 2.0, Standard deviation 0.7006856245222158 %): 1.58% | inhibition (Thailand/16681/1984, Concentration 99.9 uM, Number of replicates 2.0, Standard deviation 0.008623919554905093 %): 5.27%

Cc1cc(CO)c2cccc(Cc3cccc(C(=O)NCc4ccc(C(N)=O)cc4)c3)c2n1
inhibition (Thailand/16681/1984, Concentration 49.95 uM, Number of replicates 2.0, Standard deviation 1.5788782649320652 %): -6.46% | inhibition (Thailand/16681/1984, Concentration 99.9 uM, Number of replicates 2.0, Standard deviation 2.3363374645660926 %): -3.45%

Cc1cc(CO)c2cccc(Cc3ccccc3C(=O)NCCc3ncc[nH]3)c2n1
inhibition (Thailand/16681/1984, Concentration 49.95 uM, Number of replicates 2.0, Standard deviation 0.3032711887954129 %): 14.1% | inhibition (Thailand/16681/1984, Concentration 99.9 uM, Number of replicates 2.0, Standard deviation 0.18110062477906652 %): 34.2%

Cc1cc(CO)c2cccc(NCc3ccc(S(N)(=O)=O)cc3)c2n1
inhibition (Thailand/16681/1984, Concentration 49.95 uM, Number of replicates 2.0, Standard deviation 1.2377055953825635 %): 8.26% | inhibition (Thailand/16681/1984, Concentration 99.9 uM, Number of replicates 2.0, Standard deviation 1.691711110367126 %): 17.2%

Cc1cc(CO)c2cccc(CC(=O)NCCc3ncc[nH]3)c2n1
inhibition (Thailand/16681/1984, Concentration 49.95 uM, Number of replicates 2.0, Standard deviation 0.7345959673097169 %): 39.1% | inhibition (Thailand/16681/1984, Concentration 99.9 uM, Number of replicates 2.0, Standard deviation 0.015925439590932376 %): 77.7%

Cc1cc(CO)c2cccc(CC(=O)NCc3ccc(C(N)=O)cc3)c2n1
inhibition (Thailand/16681/1984, Concentration 49.95 uM, Number of replicates 2.0, Standard deviation 0.824600056542549 %): -4.43% | inhibition (Thailand/16681/1984, Concentration 99.9 uM, Number of replicates 2.0, Standard deviation 0.5940444883081935 %): 2.19%

Cc1cc(N)cc(CNC(=O)c2cccc(Cc3cccc4c(CO)cc(C)nc34)c2)c1
inhibition (Thailand/16681/1984, Concentration 49.95 uM, Number of replicates 2.0, Standard deviation 0.2659014326821377 %): 29.9% | inhibition (Thailand/16681/1984, Concentration 99.9 uM, Number of replicates 2.0, Standard deviation 1.3431613936290656 %): 54.9%

Cc1cc(CO)c2cccc(Cc3cccc(C(=O)NCCc4ncc[nH]4)c3)c2n1
inhibition (Thailand/16681/1984, Concentration 49.95 uM, Number of replicates 2.0, Standard deviation 2.0725920117726813 %): -4.03% | inhibition (Thailand/16681/1984, Concentration 99.9 uM, Number of replicates 2.0, Standard deviation 0.8997522707097182 %): 1.59%

Cc1cc(CO)c2cccc(CC(=O)NCC(N)=O)c2n1
inhibition (Thailand/16681/1984, Concentration 49.95 uM, Number of replicates 2.0, Standard deviation 1.3653333333441007 %): -7.85% | inhibition (Thailand/16681/1984, Concentration 99.9 uM, Number of replicates 2.0, Standard deviation 0.5261932884148693 %): -6.61%

Cc1cc(N)cc(CNC(=O)Cc2cccc3c(CO)cc(C)nc23)c1
inhibition (Thailand/16681/1984, Concentration 49.95 uM, Number of replicates 2.0, Standard deviation 0.21775017554498763 %): 39.7% | inhibition (Thailand/16681/1984, Concentration 99.9 uM, Number of replicates 2.0, Standard deviation 1.7887257377938661 %): 61.7%

CSCC[C@H](NC(=O)OC(C)(C)C)C(=O)N1CCC[C@H]1C(=O)Nc1ccc(CN)cc1
inhibition (Thailand/16681/1984, Concentration 49.5 uM, Number of replicates 2.0, Standard deviation 0.5873455681071067 %): 0.345% | inhibition (Thailand/16681/1984, Concentration 99.01 uM, Number of replicates 2.0, Standard deviation 0.9875045381203101 %): 1.56% | inhibition (Thailand/16681/1984, Concentration 198.0 uM, Number of replicates 2.0, Standard deviation 0.49996007837732465 %): 2.5%

CCc1nc(CNC(=O)[C@]2(c3ccc(F)cc3)CCCNC2)n[nH]1
inhibition (Thailand/16681/1984, Concentration 49.5 uM, Number of replicates 2.0, Standard deviation 0.49799700461423274 %): -1.23% | inhibition (Thailand/16681/1984, Concentration 99.01 uM, Number of replicates 2.0, Standard deviation 0.6482125452450617 %): -1.25% | inhibition (Thailand/16681/1984, Concentration 198.0 uM, Number of replicates 2.0, Standard deviation 1.0139545093997464 %): -1.41%

O=Cc1ccc(N2CCC(C(=O)NCc3ccccc3Br)CC2)cc1
inhibition [1]: 12.3%

O=Cc1ccc(N2CCC(C(=O)NCc3ccc4ccccc4n3)CC2)cc1
inhibition [1]: 12.8%

Cc1nc(C2CCN(Cc3c[nH]c4ccccc34)CC2)sc1C(=O)O
inhibition (Thailand/16681/1984, Concentration 49.5 uM, Number of replicates 2.0, Standard deviation 2.532196482700825 %): -7.37% | inhibition (Thailand/16681/1984, Concentration 99.01 uM, Number of replicates 2.0, Standard deviation 0.1962596660766768 %): -5.26% | inhibition (Thailand/16681/1984, Concentration 198.0 uM, Number of replicates 2.0, Standard deviation 1.7247831523377455 %): -1.52%

COC(=O)c1cncc(C(=O)Nc2ccncc2C)c1
inhibition (Thailand/16681/1984, Concentration 49.5 uM, Number of replicates 2.0, Standard deviation 6.3209660189886 %): 2.4% | inhibition (Thailand/16681/1984, Concentration 99.01 uM, Number of replicates 2.0, Standard deviation 0.9582277355643998 %): -1.8% | inhibition (Thailand/16681/1984, Concentration 198.0 uM, Number of replicates 2.0, Standard deviation 0.7051109593221626 %): -2.38%

Cc1cc(S(=O)(=O)NCCNC(=O)c2ccc(O)c(NC(=O)c3ccncc3F)c2C)c(C)s1
inhibition (Thailand/16681/1984, Concentration 49.5 uM, Number of replicates 2.0, Standard deviation 0.0696651159595359 %): -1.95% | inhibition (Thailand/16681/1984, Concentration 99.01 uM, Number of replicates 2.0, Standard deviation 0.12517951182523615 %): -1.5% | inhibition (Thailand/16681/1984, Concentration 198.0 uM, Number of replicates 2.0, Standard deviation 0.5034395957498385 %): 0.045%

COc1ccc(CN(C)C(=O)C2CCN(c3ccc(C=O)cc3)CC2)c(OC)c1
inhibition [1]: 14%

NC(=O)c1c(NC(=O)C2CCN(c3ccc(C=O)cc3)CC2)sc2c1CCCC2
inhibition [1]: 38.6%

CCn1cc(S(=O)(=O)Nc2ccc(Cl)cc2C(=O)NC)cn1
inhibition (Thailand/16681/1984, Concentration 49.5 uM, Number of replicates 2.0, Standard deviation 0.5029835247021022 %): -6.21%

Reference: ChEMBL document CHEMBL5606460, “ASAP - DENV-2 NS2B-NS3 protease fluorescence single point” (2024)
